Compound activity: PubChem BioAssay, National Center for Advancing Translational Sciences (NCATS)
Rab9 prom act – qHTS Assay for Rab9 Promoter Activators; Huh7 Rab9 promoter-luciferase reporter, luminescence, 24 h; Potency, µM (titrated, usually from 9.22 µM), for inactives: top-dose activation, negative = inhibition, hits mostly activators; 2.8% of 320,000 active; AID 485297, 2010; also: % of control where 0% means no effect; nearly all actives have a fitted effect of over 60% in size
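Steps: seed 1500 Huh7 Rab9-luc cells per well, rest 2 h at 37 °C; add compound in DMSO; incubate 24 h; add luciferase reagent, 10 min ambient; read luminescence.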
ELG1 genotoxic – qHTS screen for small molecules that induce genotoxicity in human embryonic kidney (HEK293T) cells expressing luciferase-tagged ELG1; HEK293T ELG1-luciferase reporter, luminescence, 16 h; Potency, µM (highest dose often 46 µM), without a hit: at the top dose activity change, positive = activation, most hits filed as activators; AID 504466, 2011; 1.3% of 330,000 active; also: % of control where 0% means no effect; nearly all actives have a fitted effect of over 60% in size
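Reporter readout depends on ELG1 protein level, which increases with genetic stress. After 16 hr compound exposure at 37 °C, luciferase activity was quantified using ONE-Glo.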
NPC1 prom act – qHTS Assay for NPC1 Promoter Activators; AID 485313, 2010; Huh7 NPC1 promoter luciferase reporter, 24 h; 2.4% of 320,000 active; Potency, µM (top dose mostly 9.22 µM), for inactives: at the top dose activation, hits mostly activators; also: % of control where 0% means no effect; nearly all actives have a fitted effect of over 60% in size
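Luciferase expression driven by the NPC1 promoter was measured in stably transfected Huh7 cells after a 24 h compound incubation, using a luciferase reagent and a luminescence read.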
SMN2 splice up – qHTS Assay for Enhancers of SMN2 Splice Variant Expression. HEK293 SMN2-luciferase splicing reporter, luminescence, 30-36 h. Potency, µM (series often up to 46.1 µM), for the others: at the highest dose activity change, positive = activation, actives largely listed as activators. 2.8% of 210,000 active. AID 1458, 2008; also: % of control where 0% means no effect; nearly all actives have a fitted effect of over 55% in size
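HEK293 cells carry an SMN2 […]–luciferase reporter in which exon 7 inclusion puts luciferase in frame. Cells were plated 10-12 h before compound addition, then incubated 30-36 h at 37C. ONE-Glo luminescence was read; sodium butyrate at 4.5 mM final served as control.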
FLuc counter – qHTS profiling assay for firefly luciferase inhibitor/activator using purifed enzyme and Km concentrations of substrates (counterscreen for miR-21 project); Potency, µM (highest dose often 57.5 µM), without a hit: at the top dose activity change, negative = inhibition, most hits filed as inhibitors; 6.9% of 360,000 active; AID 588342, 2011; Luciferin 4-monooxygenase (Photinus pyralis), P08659; purified FLuc, Km substrates, luminescence inhibition;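 also: plate controls were vehicle for no effect and reference inhibitor for full effect; nearly all actives have a fitted effect of over 55% in size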
Target sequence (P08659 whole entry, looked up): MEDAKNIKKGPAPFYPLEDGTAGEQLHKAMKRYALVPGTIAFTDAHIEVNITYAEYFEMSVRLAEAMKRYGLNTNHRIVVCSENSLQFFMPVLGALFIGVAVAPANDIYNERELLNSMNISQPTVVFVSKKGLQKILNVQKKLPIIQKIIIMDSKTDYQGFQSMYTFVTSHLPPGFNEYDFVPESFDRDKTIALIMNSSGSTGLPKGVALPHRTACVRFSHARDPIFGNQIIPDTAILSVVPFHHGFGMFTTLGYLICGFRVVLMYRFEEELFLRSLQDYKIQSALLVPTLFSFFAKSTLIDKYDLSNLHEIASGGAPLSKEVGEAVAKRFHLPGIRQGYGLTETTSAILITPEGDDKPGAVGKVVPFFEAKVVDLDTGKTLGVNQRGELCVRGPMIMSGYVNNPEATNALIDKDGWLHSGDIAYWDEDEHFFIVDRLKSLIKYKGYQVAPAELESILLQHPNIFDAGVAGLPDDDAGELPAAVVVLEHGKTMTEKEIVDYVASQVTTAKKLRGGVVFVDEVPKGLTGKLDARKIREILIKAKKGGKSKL
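Biochemical qHTS of compounds, final roughly 60 µM downward over six points, against 10 nM purified firefly luciferase using Km concentrations of substrates (10 uM D-luciferin, 10 uM ATP) in Tris acetate pH 7.5 buffer; luminescence output.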
ELG1 repair inh – qHTS screen for small molecules that inhibit ELG1-dependent DNA repair in human embryonic kidney (HEK293T) cells expressing luciferase-tagged ELG1. HEK293T ELG1-luciferase reporter, luminescence, 16 h; DNA damage induced by 5-fluorouridine. Potency, µM (titrated, usually from 46.1 µM), inactives show at the highest dose activity change, negative = inhibition, actives largely listed as inhibitors. 2.3% of 330,000 active; also: % is scaled to controls: 0 for no effect and ±100 for the full control effect; nearly all actives have a fitted effect of over 55% in size
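Step one: seed 2,000 cells per well. Step two: pin-transfer compound or DMSO alongside 5-fluorouridine. Step three: incubate 16 hr, 37 °C, 5% CO2. Step four: add ONE-Glo, wait 30 min, read luminescence.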
* hit, by the source's call; u = inconclusive; x = no result shown; [ ] = remark or other dose. Rows were chosen to be rich in hits. Some 9.2% of all compounds tested hit in one or more screens of this group. Calls follow the shape of the dose curve; as a rule, active = well fitted curve in the direction sought with a large enough effect; inconclusive = small, poorly fitted or top-dose-only effect, or another doubt; inactive = no such curve, though single readings can be large; an effect the other way counts as inactive or inconclusive. Potency is read from the fitted curve at half-maximal effect.

SMILES | Rab9 prom act | ELG1 genotoxic | NPC1 prom act | SMN2 splice up | FLuc counter | ELG1 repair inh
COCC(C)n1c(SCc2ccc(OC)c(F)c2)nc2ccccc2c1=O (centres undefined) | -1% | 1% | -5% | -36% | -7% | u
Cc1ccc2c(c1)c1c(c(=O)n(-c3ccccc3)c(=O)n1CC(=O)c1ccc(F)cc1)n2C | x | x | x | x | -1% | x
O=C(Cc1ccc(Br)cc1)c1ccc(O)cc1O | u | u | 3.2µM* | x | 15µM* | u
CC(=NCc1cccc(Cl)c1)c1nc(-c2ccco2)oc1O | 0% | 0% | 4% | -33% | -19% | u
COc1ccc(NC(=O)Cn2c(=O)n(Cc3nc(-c4ccccc4)no3)c(=O)c3cc4c(cc32)OCO4)cc1Cl | x | x | x | x | -2% | x
C/C(=N\NC(=O)c1ccc(F)cc1)c1cccc(NC(=O)c2ccco2)c1 | 30% | 2% | 20% | 3% | 4.8µM* | 3%
COc1ccc(CN2CCN(C(=O)C3CCC(CNS(=O)(=O)c4ccc(C)cc4)CC3)CC2)c(OC)c1OC (centres undefined) | -27% | -8% | -6% | -28% | 0% | 12µM*
Cc1ccc(NC(=O)Nc2ccc3c(c2)OCO3)c(OC(F)F)c1 | 3.5µM* | u | 2µM* | x | 4.8µM* | u
Clc1nc2c(-c3ccccc3)nnn2c2ccccc12 | -1% | -10% | 0% | x | 1.5µM* | u
Cc1cccc(-c2noc(-c3ccccc3OCC(=O)Nc3ccccc3[N+](=O)[O-])n2)c1 | x | x | x | x | -10% | x
COc1ccc(Br)cc1/C=N/NC(=O)c1nc(-c2ccccc2)n2c1CCCCC2 | 0% | -2% | -3% | 14% | 2% | 21µM*
Cc1ccc(N2CCN(C(=O)c3nn(C)c4c3CS(=O)(=O)c3ccccc3-4)CC2)c(C)c1 | -1% | 0%[9.26 µM] | -2% | x | -1% | -26%
O=C(/C=C/c1ccc(F)cc1)NC(=S)N1CCN(c2ccccn2)CC1 | 2.5µM* | 10% | u | x | 21µM* | 18%
Cc1nnc(N2CCC(C(=O)NCCC(C)C)CC2)c2nn(-c3ccc(Cl)cc3)c(C)c12 | x | x | x | x | 4% | x
O=C(NNC(=O)c1ccccc1Br)c1ccncc1 | 6% | 5% | -2% | x | -5% | 1%
Cc1ccc2nc(N(CCCN(C)C)C(=O)c3ccc4ncsc4c3)sc2c1 | 4µM* | u | u | x | 17µM* | u
CCC(C)NS(=O)(=O)c1ccc(OCC(=O)Nc2ccc3c(c2)OCCO3)cc1 (centres undefined) | 0% | -1% | -1% | -10% | 1% | 7%
CCN(CC)c1ccc2cc(C(N)=O)c(=N)oc2c1 | 12% | u | 3% | 17% | 24µM* | u
Cc1ccccc1Nc1nc2ccccc2s1 | 2.5µM* | u | 3.5µM* | 11µM* | 4.8µM* | u
Cc1ccsc1CN1CCc2nc(Nc3ccccc3)ncc2C1 | x | x | x | x | 12µM* | x
C/C(=N/OC(=O)c1cccc(Cl)c1)c1nccs1 | 1% | -3% | 4% | -4% | 2.1µM* | -5%
COc1cc(C2=NOC(C(=O)N3CCN(c4ccc(F)cc4)CC3)C2)cc(OC)c1OC (centres undefined) | -8% | -3% | -1% | -25% | 5% | u
CCc1cccc(NC(=O)c2ccc(CNc3c(N4CCCC4)c(=O)c3=O)cc2)c1 | 1% | 2% | -3% | x | u | -1%
CCOC(=O)C1CCN(CC(=O)Nc2cc(C)c3c(=O)oc4ccccc4c3n2)CC1 | x | x | x | -5% | -4% | x
C=CC[C@H](CC(=O)NCCO)C(=O)NC[C@@H](OC(=O)[C@@H](CC=C)CC(=O)OC(C)(C)C)c1ccccc1 | x | 1% | x | x | x | -7%
SMILES | Rab9 prom act | ELG1 genotoxic | NPC1 prom act | SMN2 splice up | FLuc counter | ELG1 repair inh
CCS(=O)(=O)c1ncc(Cl)c(C(=O)N2CCN(c3ccc(OC)cc3)CC2)n1 | x | x | x | u | -6% | x
CC1CN=C(N(C(=S)Nc2ccccc2)c2cccc(C(F)(F)F)c2)S1 (centres undefined) | -4% | 4% | 16% | x | u | -16%
COc1ccc(S(=O)(=O)N(C)C[C@H]2Oc3ccc(NC(=O)Cc4cn(C)c5ccccc45)cc3C(=O)N([C@@H](C)CO)C[C@@H]2C)cc1 | x | 1% | x | x | x | u
Cc1csc(NC(=O)c2ccccc2[N+](=O)[O-])n1 | 4% | 4% | -1% | -5% | 2% | 9%
Cn1nc(C(C)(C)C)cc1C(=O)O | 1% | -1% | 0% | -4% | -4% | 5%
Cc1csc(NC(=O)c2cc3c(s2)-c2ccccc2OC3)n1 | u | 17% | 3.5µM* | u | u | u
Cc1c(-c2cccc(NC(=O)Nc3ccccc3)c2)nc2ncccn12 | x | x | x | x | 19µM* | x
COCCN=c1scc(-c2cccs2)n1/N=C(\C)c1ccco1 | 2.5µM* | 12% | u | u | 9.5µM* | u
COc1ccc2nc(N3C(=O)CC(Cc4ccc(C)cc4)C3=O)sc2c1 (centres undefined) | -2% | -1% | 0% | -7% | u | -8%
CC1CCc2sc(C(=O)NNC(=O)c3ccncc3)cc2C1 (centres undefined) | 2% | 16% | -4% | x | u | u
COCc1cc(C)nc2sc(C(=O)NCCO)c(-n3cccc3)c12 | -1% | -4% | -6% | -10% | -7% | -7%
C/C(=N\NC(=O)c1n[nH]c2c1CCC2)c1ccco1 | 0.5µM* | u | u | x | 2.7µM* | u
COc1ccc(Nc2ncc3c(n2)CC(c2ccc(OC)cc2)CC3=O)cc1 (centres undefined) | -5% | 0% | 3% | -43% | -2% | 13µM*
CCOC(=O)C1=C(CN2CCN(c3cc(C)ccc3C)CC2)NC(=O)NC1c1ccccc1 (centres undefined) | x | x | x | 4% | 2% | x
COc1ccc(NC(=O)c2cc3cc(C)ccc3[nH]2)cc1 | x | x | x | x | -1% | x
COc1cc(CN2CCN(Cc3ccc([N+](=O)[O-])cc3)CC2)c([N+](=O)[O-])cc1OC | -12% | -8% | -17% | -61% | -1% | 18µM*
Cc1ccc2nc(-c3ccc(NC(=O)CCS(=O)(=O)c4ccccc4)cc3)sc2c1 | 0.32µM* | u | 0.56µM* | x | 11µM* | u
CCc1ccc(C(=O)Nc2ccc3nc(C)ccc3c2)cc1 | 2.8µM* | u | 3.5µM* | x | 5.4µM* | u
O=C(/C=C/c1cc([N+](=O)[O-])ccc1OC(F)F)NCc1ccc(Cl)cc1 | 1% | -5% | 0% | -14% | 0% | -20%
CC(C)[C@H](NS(=O)(=O)c1ccc2c(c1)OCCO2)C(=O)OCC(=O)Nc1cc(Cl)ccc1Cl | -9% | -4% | 0% | -8% | 1% | 18µM*
Oc1ccc(C=Nc2cccc3ncccc23)c(O)c1 | -8% | -7% | -2% | 24% | 2% | -2%
COc1cc(/C=C/c2cc(C(=O)O)c3ccccc3n2)cc(OC)c1O | -9% | 0% | 0% | 7% | 9.5µM* | 10%
Fc1ccc(-n2nnc(-c3ccccc3Cl)n2)cc1 | -4% | -2% | -6% | x | 0% | 8%
